We go through 14 compounds from PubChem BioAssay.

In assay [1] the test system is Wnt5a (protein binding on small-molecule microarray). The assay is described as follows: Wnt5a binders on small-molecule microarray, primary screen, biophysical, 635/667 nm fluorescence (AID 1142).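 Note: fluorescence read at 667 nm with signal to noise per printed feature.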 Conditions: 635 nm fluorescence, higher = more signal.
A short description of assay [2]: cell viability in Huh7 cells, primary screen, cytotoxicity control for HCV replication inhibitor project, CellTiter-Glo luminescence, basal, 48 h (AID 1143).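 Note: Huh7 hepatoma cells carrying a hepatitis C replication reporter with no stimulus; test concentration not given here.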 Conditions: Huh7 HCV replicon, higher = more signal, called active from +8 up or from −8 down. For orientation: In ATP-based viability assays light output follows the ATP content of the culture.
Assay [3] is described as follows: P. aeruginosa biofilm formation inhibitors, primary screen, PAO1 strain, BacTiter-Glo luminescence, LB-PBS (AID 1144). The settings on record: 12 h, higher = more signal.
Assay [4] can be described thus: CREB reporter modulators without forskolin, primary screen, cell-based, PC12, CRE-LacZ reporter, unstimulated (AID 1145). Conditions: no forskolin, luminescence, 4.5 h, higher = more signal, called active from +8 up or from −8 down.
Assay [5] is described as follows: CREB reporter modulators under forskolin, primary screen, cell-based, PC12, CRE-LacZ reporter, forskolin-stimulated (AID 1146).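 Note: PC12 cells with 6xCRE LacZ reporter stimulated by forskolin 10 µM; beta-galactosidase reporter signal reflecting CREB driven transcription.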 The settings on record: luminescence, 4.5 h, higher = more signal, called active from +8 up or from −8 down.
Assay [6] addresses Streptavidin (Streptomyces avidinii) (UniProt P22629). The assay is described as follows: streptavidin binders on small-molecule microarray, primary screen, artefact control for SMM compound annotation, biophysical, 635/667 nm fluorescence (AID 1147).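 Note: signal reflects streptavidin binding to arrayed compounds as a control protein.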 The settings on record: streptavidin binding, higher = more signal.
Assay [7] is described as follows: small-molecule binders of probe aInhba, primary screen, biochemical, small-molecule microarray, 635/667 nm fluorescence (AID 1148).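 Note: score merges 667nm spot fluorescence with signal-to-noise for antibody binding to printed compounds.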 Conditions: higher = more signal.
The target of assay [8] is Torsin-1A (Homo sapiens) (UniProt O14656). Kind of assay: torsin A binders from cell lysate, primary screen, small-molecule microarray, wild-type, 635/667 nm (AID 1149). Conditions: COS7 hTOR1A-WT lysate, 635 nm fluorescence, higher = more signal.
Torsin-1A (Homo sapiens), sequence (O14656 whole entry, looked up): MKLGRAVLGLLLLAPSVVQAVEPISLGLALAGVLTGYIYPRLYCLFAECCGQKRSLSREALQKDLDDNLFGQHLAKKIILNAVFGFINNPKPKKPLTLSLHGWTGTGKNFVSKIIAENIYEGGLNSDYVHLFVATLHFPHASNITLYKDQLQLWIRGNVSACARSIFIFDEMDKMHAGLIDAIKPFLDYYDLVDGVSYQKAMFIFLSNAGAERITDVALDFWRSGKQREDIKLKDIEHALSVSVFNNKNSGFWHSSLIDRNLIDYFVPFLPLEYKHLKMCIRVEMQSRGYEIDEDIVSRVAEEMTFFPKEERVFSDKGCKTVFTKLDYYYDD
The target is the same in assay [9]. Kind of assay: small-molecule binders of mutant TOR1A in lysate, primary screen, cell lysate, small-molecule microarray, COS7 lysate, 635/667 nm fluorescence (AID 1150).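 Note: score pools 667 nm emission and signal to noise measuring lysate protein binding.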 Conditions: COS7 hTOR1A mutant lysate, 635 nm fluorescence, higher = more signal.
Assay [10] deals with Sonic hedgehog protein (Shh). The assay is described as follows: small-molecule binders of Shh protein, primary screen, biochemical, small-molecule microarray, 635/667 nm fluorescence (AID 1151).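 Note: Shh protein binding to compounds spotted on small-molecule microarray slides; score combines spot fluorescence intensity with signal-to-noise across triplicate slides.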 Conditions: small-molecule microarray binding, 635 nm fluorescence; higher = more signal.

Calls of active or inactive are those of the source. Unless noted, the rule behind the calls is not given here.

Streptavidin (Streptomyces avidinii), sequence (P22629 whole entry, looked up): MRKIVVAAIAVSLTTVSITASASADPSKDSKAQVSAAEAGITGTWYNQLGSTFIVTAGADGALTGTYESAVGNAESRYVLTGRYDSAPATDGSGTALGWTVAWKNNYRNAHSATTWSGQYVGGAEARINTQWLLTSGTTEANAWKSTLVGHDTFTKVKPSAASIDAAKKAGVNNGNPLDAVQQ

In the case of `OCCCC1=CC(c2ccc(CN3CCCC3)cc2)N(Cc2cccc(OC(F)(F)F)c2)CC1` (stereo not given), the composite z-score in assay [1] is -0.131; in [6], -0.69; in [7] it was -0.0791; in the assay with Torsin-1A (Homo sapiens) [8] it was 0.265; in the assay with Torsin-1A (Homo sapiens) [9] it was -0.165; in assay [10] it was 0.365. Besides, the z-score in [2] was -9.01 (active); in assay [3] it was 0.697 (inactive); in assay [4], -0.0884 (inactive); in [5] it was 0.593 (inactive).
With `CC(C)C[C@@H]1NC(=O)[C@@H]2C[C@H](C(=O)NCCCCCCNC(=O)CS)[C@H](c3cccc(OCCO)c3)N2C1=O`, the composite z-score in assay [1] came to 0.971; in [6], 1.22; in assay [7] it was 0.159; with Torsin-1A (Homo sapiens) [8], 1.15; with Torsin-1A (Homo sapiens) [9] it was 1.18; in [10], 2.38. For the same compound, the z-score in assay [2] is 0.0734 (inactive); in assay [3] it was -0.253 (inactive); in [4], 0.688 (inactive); in assay [5], 0.0025 (inactive).
With `C=CCC(OC(C)=O)[C@@H]1[C@@H](N(Cc2ccc(-c3ccccc3)cc2)C(=O)c2cccc3ccccc23)c2cc(OCCCO)ccc2N1C(=O)Cc1ccc(OC)cc1` (stereo not given in full), the composite z-score is 0.0948 in assay [1]; 0.0251 in assay [6]; -0.0346 in [7]; -0.476 with Torsin-1A (Homo sapiens) [8]; 0.127 in the assay with Torsin-1A (Homo sapiens) [9]; 0.586 in [10]. The z-score is -1.62 (inactive) in assay [2], 0.0108 (inactive) in assay [3], 0.498 (inactive) in assay [4] and -0.117 (inactive) in [5].
Turning to `C=CCNC(=O)[C@@H]1[C@H]2C(=O)O[C@H](c3ccccc3)[C@H](c3ccccc3)N2[C@H](c2ccc(OCCO)cc2)[C@@]12C(=O)Nc1ccc(C#CC3(O)CCCCCC3)cc12`, the composite z-score in [1] was 0.407; in [6], 0.981; in assay [7], 0.0082; with Torsin-1A (Homo sapiens) [8], 0.507; with Torsin-1A (Homo sapiens) [9], 0.827; in assay [10] it was 0.938. Moreover, the z-score in assay [2] was -5.36 (inactive); in assay [3] it was -1.17 (inactive); in assay [4], 0.155 (inactive); in assay [5] it was 0.856 (inactive).
Take `COC(=O)[C@H](Cc1ccc(O)cc1)N[C@@H](/C=C/C1CC1)[C@H](O)Cc1ccccc1`: the composite z-score in assay [1] is -0.377; in assay [6], -0.295; in assay [7], -0.153; with Torsin-1A (Homo sapiens) [8], -0.474; with Torsin-1A (Homo sapiens) [9] it was 0.0615; in [10], -0.142. Also, the z-score is -0.794 (inactive) in [2], 0.814 (inactive) in assay [3], 7.92 (inactive) in assay [4] and 1.6 (inactive) in assay [5].
`C=CCC(OC(C)=O)[C@@H]1[C@@H](N(Cc2cc3ccccc3o2)C(=O)c2cccc3ccccc23)c2cc(OCCCO)ccc2N1C(=O)c1ccc2ccccc2n1` (stereo not given in full): the composite z-score was 0.0394 in assay [1]; 0.0002 in [6]; -0.0131 in assay [7]; 0.866 with Torsin-1A (Homo sapiens) [8]; -0.661 in the assay with Torsin-1A (Homo sapiens) [9]; 0.151 in [10]. Moreover, the z-score in [2] is -1.35 (inactive); in [3], -0.399 (inactive); in [4] it was 2.6 (inactive); in [5] it was -0.273 (inactive).
Regarding `CC(C)C[C@@H]1NC(=O)[C@@]23C(=O)N[C@@H](Cc4ccccc4)C2[C@H](C)[C@@]2(C)O[C@H]2C3/C=C/C/C=C\CNC(=O)CNC1=O` (stereo not given in full), the composite z-score is -0.0717 in assay [1]; 0.228 in assay [6]; -0.179 in assay [7]; -0.507 with Torsin-1A (Homo sapiens) [8]; 0.939 with Torsin-1A (Homo sapiens) [9]; 0.214 in [10]. Further, the z-score is -1.91 (inactive) in [2], 0.0738 (inactive) in [3], -1.05 (inactive) in assay [4] and -0.767 (inactive) in [5].
On to `C=C(C)[C@@H]1CC=C(C(O)C2C=CC3C(=O)N(C)C(=O)C3N2Nc2ccc([N+](=O)[O-])cc2[N+](=O)[O-])CC1` (stereo not given in full), for which the composite z-score is 0.291 in [1]; 0.707 in assay [6]; -0.0762 in assay [7]; 0.414 in the assay with Torsin-1A (Homo sapiens) [8]; 1.14 with Torsin-1A (Homo sapiens) [9]; 0.413 in assay [10]. Further, the z-score in assay [2] is -0.181 (inactive); in [3], 0.0728 (inactive); in [4], 2.16 (inactive); in [5] it was 0.386 (inactive).
With `CCCN1C(=O)[C@@]2(c3ccc([N+](=O)[O-])cc3)CC(=O)N(CC34CC5CC(CC(C5)C3)C4)[C@@H]2c2ccc(CO)cc21`, the composite z-score in [1] was -0.347; in assay [6], -0.192; in assay [7] it was 0.0588; with Torsin-1A (Homo sapiens) [8], -1.21; with Torsin-1A (Homo sapiens) [9], 0.019; in assay [10] it was 0.102. Further, the z-score in assay [2] was -0.0818 (inactive); in assay [3], 0.312 (inactive); in [4] it was 0.272 (inactive); in [5], 1 (inactive).
`COc1ccc([Si](C)(C)[C@H]2[C@H](CCO)O[C@@]3(C(=O)N(Cc4cccc(N(C=O)c5ccccc5)c4)c4ccccc43)[C@@H]2C)cc1`: the composite z-score is 0.313 in assay [1]; 1.21 in assay [6]; -0.018 in assay [7]; 0.939 with Torsin-1A (Homo sapiens) [8]; 1.01 with Torsin-1A (Homo sapiens) [9]; 1.78 in assay [10]. Further, the z-score in assay [2] was -6.26 (inactive); in assay [3] it was -0.914 (inactive); in assay [4] it was -0.417 (inactive); in [5] it was -1.56 (inactive).
On to `COCCOC(=O)N1C(=O)[C@@]2(c3cc(C#CCCO)ccc31)[C@H](c1ccccc1OCCO)N1[C@H](c3ccccc3)[C@H](c3ccccc3)OC(=O)[C@H]1[C@@H]2C(N)=O`, for which the composite z-score was 0.536 in assay [1]; 0.508 in assay [6]; -0.226 in [7]; -0.0615 with Torsin-1A (Homo sapiens) [8]; 0.172 with Torsin-1A (Homo sapiens) [9]; 1.97 in assay [10]. The z-score in assay [2] is -4.33 (inactive); in [3], -0.441 (inactive); in assay [4], 0.0653 (inactive); in assay [5] it was 18.6 (active).
Consider `C=CCOC(=O)[C@@H]1[C@H]2C(=O)O[C@H](c3ccccc3)[C@H](c3ccccc3)N2[C@H](c2ccc(OCCOC(=O)[C@H]3C[C@H]4C(=O)N5CCC[C@H]5C(=O)N4[C@H]3c3cccc(OCCO)c3)cc2)[C@@]12C(=O)Nc1ccc(I)cc12`, for which the composite z-score was 0.473 in [1]; 0.502 in [6]; -0.0552 in assay [7]; 0.438 with Torsin-1A (Homo sapiens) [8]; 0.618 with Torsin-1A (Homo sapiens) [9]; 1.97 in assay [10]. The z-score in [2] is 0.0351 (inactive); in [3], -0.699 (inactive); in assay [4] it was 0.545 (inactive); in [5] it was -0.206 (inactive).
Consider `O=C1N(CCS(=O)(=O)c2ccccc2)c2ccccc2C[C@]12N=C(c1ccc(OCCCO)cc1)O[C@@H]2c1ccccc1`, for which the composite z-score was determined as 0.553 in assay [1]; 0.404 in assay [6]; 0.0944 in assay [7]; 0.903 with Torsin-1A (Homo sapiens) [8]; 1.41 with Torsin-1A (Homo sapiens) [9]; 0.372 in assay [10]. Moreover, the z-score in assay [2] is -1.62 (inactive); in assay [3], 0.851 (inactive); in [4] it was 0.0219 (inactive); in assay [5], -1.4 (inactive).
For the compound `CC(C)NC(=O)[C@@H]1c2ccccc2C(=O)N(Cc2ccc(OC(F)(F)F)cc2)[C@H]1c1ccc(CO)cc1`, the composite z-score was 0.663 in assay [1]; 0.201 in assay [6]; 0.618 in [7]; 1.12 in the assay with Torsin-1A (Homo sapiens) [8]; 0.39 with Torsin-1A (Homo sapiens) [9]; 1.81 in [10]. Besides, the z-score is -1.54 (inactive) in assay [2], -0.294 (inactive) in [3], -0.0243 (inactive) in [4] and 0.442 (inactive) in assay [5].
